This note sets out measurements from PubChem BioAssay.

Molecules are shown by their SMILES. Several values for one entry are separate records, joined by “and”; a condition that tells them apart may be missing. Identical values can stand only once. Activity calls are given as the source filed them.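 The calls were made as follows, unless noted: active = compounds whose cell count with miR-34 switched on is under 0.7 times the count with it off; inactive = the rest.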

Experiment [1] in a line: viability loss with induced miR-34 in A549 – imaging, A549 dox-inducible miR-34, nuclei and caspase counts, primary screen (AID 1347080). Conditions: A549 miR-34 inducible, Hoechst nuclei count, 48 h.
Experiment [2] in a line: MELAS cybrid and Rieske KO viability enhancers – cell-based, MELAS cybrids, Rieske KO mouse fibroblasts, CellTiter-Glo, primary screen (AID 1508586;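 active = mean z-score across replicates of 1.96 or higher in either the MELAS or the Rieske mutant cell line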;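 also: z relative to plate mean and SD of compound and empty wells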). Conditions: low glucose.
Where [3] appears, read: stronger effect = lower value, cell number ratio, induced over uninduced.
Setting [4] is: measured here: relative caspase fold change +Dox/-Dox.
Where [5] appears, read: measured here: total cells with miR-34 induction, stronger effect = lower value.
Setting [6] is: measured here: total cells without miR-34 induction.
The mark [7] stands for this setting: MELAS cybrid survival, CellTiter-Glo 48 h, stronger effect = higher value.
Setting [8] is: Rieske KO mouse fibroblast survival, CellTiter-Glo 72 h.
Also: test concentration not given here.

In the case of `NC1(C(=O)NC(CCO)c2ccc(Cl)cc2)CCN(c2ncnc3[nH]ccc23)CC1` (centres undefined), the fold change is 1.01 (inactive) in experiment [1] (setting [3]) and 0.36 in experiment [1] (setting [4]). Besides, the cell count in experiment [1] (setting [5]) worked out at 7310; in experiment [1] (setting [6]), 7200. The figures for the z-score in experiment [2] (setting [7]) and in experiment [2] (setting [8]) were -0.334 (inactive) and -0.0673, respectively.

As to `CCC(=O)O[C@@]1(C(=O)CCl)C(C)C[C@H]2[C@@H]3CC(F)C4=CC(=O)C=C[C@]4(C)[C@]3(F)C(O)C[C@@]21C` (some centres undefined), the fold change is 0.853 (inactive) in experiment [1] (setting [3]) and 0.626 in experiment [1] (setting [4]). Moreover, the cell count stood at 4930 in experiment [1] (setting [5]) and 5780 in experiment [1] (setting [6]). The z-score in experiment [2] (setting [7]) was -0.347 (inactive); in experiment [2] (setting [8]) it was -0.183.

`CC(=CC(=O)OCCCCCCCCC(=O)O)CC1OC[C@H](CC2O[C@H]2C(C)C(C)O)C(O)C1O` (some centres undefined): the fold change in experiment [1] (setting [3]) is 0.939 (inactive); in experiment [1] (setting [4]), 0.638. Besides, the cell count in experiment [1] (setting [5]) was found to be 8270; in experiment [1] (setting [6]) it was 8800. The z-score in experiment [2] (setting [7]) worked out at 0.679; in experiment [2] (setting [8]), 5.51.

Consider `OC1CO[C@H]2C(O)CO[C@H]12` (some centres undefined), for which the results for the fold change in experiment [1] (setting [3]) and in experiment [1] (setting [4]) were 0.905 (inactive) and 0.942, respectively. The cell count in experiment [1] (setting [5]) was 8830; in experiment [1] (setting [6]), 9750. Also, the results for the z-score in experiment [2] (setting [7]) and in experiment [2] (setting [8]) were -0.254 (inactive) and -0.154, respectively.

In the case of `CC1COC2=C1C(=O)C(=O)c1c2ccc2c1CCCC2(C)C` (centres undefined), the fold change in experiment [1] (setting [3]) is 1.09 (inactive); in experiment [1] (setting [4]), 0.507. The cell count is 2070 in experiment [1] (setting [5]) and 1890 in experiment [1] (setting [6]). The z-score in experiment [2] (setting [7]) is -0.382 (inactive); in experiment [2] (setting [8]), -0.5.

`Cc1cc(Nc2ccc(NC(=O)c3ccc(Nc4ccnc5ccccc45)cc3)cc2)nc(N)n1`: the results for the fold change in experiment [1] (setting [3]) and in experiment [1] (setting [4]) were 0.978 (inactive) and 0.411, respectively. The cell count in experiment [1] (setting [5]) was determined as 6080; in experiment [1] (setting [6]) it was 6210. The results for the z-score in experiment [2] (setting [7]) and in experiment [2] (setting [8]) were -0.384 (inactive) and -1.35, respectively.

Take `COC1C=CO[C@]2(C)Oc3c(C)c(O)c4c(O)c(c5c(nc6cc(C)ccn65)c4c3C2=O)NC(=O)C(C)=CC=CC(C)C(O)C(C)C(O)C(C)C(OC(C)=O)C1C` (some centres undefined): the results for the fold change in experiment [1] (setting [3]) and in experiment [1] (setting [4]) were 0.885 (inactive) and 1.2, respectively. Also, the figures for the cell count in experiment [1] (setting [5]) and in experiment [1] (setting [6]) were 7180 and 8110, respectively. In addition, the z-score is -0.112 (inactive) in experiment [2] (setting [7]) and 0.022 in experiment [2] (setting [8]).

Consider `CCCCCCOC(=O)N=C(N)c1ccc(NCc2nc3cc(C(=O)N(CCC(=O)OCC)c4ccccn4)ccc3n2C)cc1`, for which the fold change is 0.94 (inactive) in experiment [1] (setting [3]) and 0.85 in experiment [1] (setting [4]). In addition, the cell count amounted to 8810 in experiment [1] (setting [5]) and 9380 in experiment [1] (setting [6]). Also, the z-score is -0.278 (inactive) in experiment [2] (setting [7]) and 0.124 in experiment [2] (setting [8]).

In the case of `COC1=C2CC(C)CC(OC)C(O)C(C)C=C(C)C(OC(N)=O)C(OC)C=CC=C(C)C(=O)NC(=CC1=O)C2=O` (centres undefined), the fold change in experiment [1] (setting [3]) was 0.91 (inactive); in experiment [1] (setting [4]) it was 1.01. Also, the cell count in experiment [1] (setting [5]) turned out to be 3230; in experiment [1] (setting [6]) it was 3550. In addition, the figures for the z-score in experiment [2] (setting [7]) and in experiment [2] (setting [8]) were 2.85 (active) and -2.42, respectively.

Turning to `COc1ccc(CC(NC(=O)C(C)NC(=O)CN2CCOCC2)C(=O)NC(Cc2ccccc2)C(=O)[C@]2(C)CO2)cc1` (some centres undefined), the fold change in experiment [1] (setting [3]) is 1.43 (inactive); in experiment [1] (setting [4]) it was 1. Also, the cell count in experiment [1] (setting [5]) was 990; in experiment [1] (setting [6]), 690. The figures for the z-score in experiment [2] (setting [7]) and in experiment [2] (setting [8]) were -0.544 (inactive) and -7.62, respectively.

Consider `Cc1ccc(S(=O)(=O)C=CC#N)cc1`, for which the fold change was 0.909 (inactive) in experiment [1] (setting [3]) and 0.678 in experiment [1] (setting [4]). The cell count in experiment [1] (setting [5]) was determined as 7140; in experiment [1] (setting [6]) it was 7850. Also, the z-score in experiment [2] (setting [7]) was -0.499 (inactive); in experiment [2] (setting [8]), -0.608.

With `CC(=O)Nc1ccc(NC(=S)NC(=O)c2ccc(C(C)(C)C)cc2)cc1`, the fold change was 1 (inactive) and 1.05 (inactive) in experiment [1] (setting [3]); 1.21 and 0.561 in experiment [1] (setting [4]). Moreover, the cell count in experiment [1] (setting [5]) was 1820 and 1680; in experiment [1] (setting [6]), 1820 and 1600. Also, the z-score in experiment [2] (setting [7]) is -0.38 (inactive); in experiment [2] (setting [8]) it was 0.0517.

As for `COc1cc(C2Oc3cc(C4Oc5cc(O)cc(O)c5C(=O)C4O)ccc3OC2CO)ccc1O` (centres undefined), the results for the fold change in experiment [1] (setting [3]) and in experiment [1] (setting [4]) were 0.923 (inactive) and 0.695, respectively. Moreover, the cell count in experiment [1] (setting [5]) is 9600; in experiment [1] (setting [6]), 10400. Moreover, the figures for the z-score in experiment [2] (setting [7]) and in experiment [2] (setting [8]) were -0.412 (inactive) and 0.872, respectively.

Take `CC1C=CC=CC=CC=CC=CC=CC=CC(OC2OC(C)C(O)C(N)C2O)CC2O[C@@](O)(CC(O)CC(O)C(O)CCC(O)CC(O)CC(=O)OC(C)C(C)C1O)CC(O)C2C(=O)O` (some centres undefined): the fold change is 0.819 (inactive) in experiment [1] (setting [3]) and 1.3 in experiment [1] (setting [4]). For the same compound, the cell count was found to be 6680 in experiment [1] (setting [5]) and 8160 in experiment [1] (setting [6]). In addition, the z-score is -0.196 (inactive) in experiment [2] (setting [7]) and 0.383 in experiment [2] (setting [8]).
